Data taken from PubChem BioAssay.
Values without a mark were called inactive.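 Rule for the calls: active = viability loss from added drug above about 55%, and viability with drug at most 40%, in both replicates (limit read from the data, passing the limit was not always enough); inconclusive = both conditions met in only one replicate; inactive = neither replicate meets both conditions.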

Test: MRP1 drug-resistance reversers in H69AR cells – cell-based, doxorubicin co-treatment, pilot screen (AID 601)
Conditions: H69AR cells + 2 uM doxorubicin, CellTiter-Glo, 72 h; at 10 µM; active compounds read high

| SMILES | differential viability (reversal) |
| --- | --- |
| CN=C1CC(C)(C)CC(=O)/C1=C(/O)CCC(=O)NC | 10.2% |
| CC(C)(C)NC(=O)Cn1nnc(-c2cccs2)n1 | 13.1% |
| Nc1nnc(SCC(=O)N2CCc3ccccc32)n1-c1ccccc1 | 6.62% |
| O=C(CSc1ncnc2c1oc1ccccc12)Nc1ccccc1F | 7.33% |
| O=C(Nc1cccc(C(F)(F)F)c1)c1cccnc1N1CCCC1 | -6.8% |
| Cc1cc(C(F)(F)F)nn1Cc1ccc(C(=O)NCc2ccco2)o1 | 0.38% |
| O=C(C1CCCN(S(=O)(=O)c2cccnc2)C1)N1CCN(c2ccccn2)CC1 (stereo unspecified) | 8.35% |
| O=C(CCn1c(=S)[nH]c2cc3c(cc2c1=O)OCO3)N1CCN(C2CCCCC2)CC1 | -2.85% |
| CC(C)CC(=O)CN1C(=O)C2(OCCO2)c2ccccc21 | -6.21% |
| CNC(=O)CN(C#N)c1nc(N(C)C)nc(N(C)C)n1 | 2.61% |
| O=C(Oc1ccc2c(c1)CCC2)N1CCOCC1 | 6.64% |
| CCCn1c(N2CCN(CC(=O)Nc3ccc4c(c3)OCCO4)CC2)nc2ccccc21 | 0.63% |
| COCc1ccccc1Cn1cnc2c1c(=O)n(C)c(=O)n2C | 8.8% |
| O=C(Nc1ccc(N2CCOCC2)cc1)c1cc2ccccc2o1 | 3.15% |
| COc1ccc(N2C(=O)CC(NC3CC3)C2=O)cc1 (stereo unspecified) | 0.64% |
| COc1cccc(C(=O)NCc2nnc(SCC(=O)Nc3nccs3)n2-c2ccccc2)c1 | -3.27% |
